Active and inactive are the calls of the source. The rule behind the calls is not given here.

Chain of Pantothenate synthetase (Mycobacterium tuberculosis (strain ATCC 25618 / H37Rv)) (P9WIL5 whole entry, looked up): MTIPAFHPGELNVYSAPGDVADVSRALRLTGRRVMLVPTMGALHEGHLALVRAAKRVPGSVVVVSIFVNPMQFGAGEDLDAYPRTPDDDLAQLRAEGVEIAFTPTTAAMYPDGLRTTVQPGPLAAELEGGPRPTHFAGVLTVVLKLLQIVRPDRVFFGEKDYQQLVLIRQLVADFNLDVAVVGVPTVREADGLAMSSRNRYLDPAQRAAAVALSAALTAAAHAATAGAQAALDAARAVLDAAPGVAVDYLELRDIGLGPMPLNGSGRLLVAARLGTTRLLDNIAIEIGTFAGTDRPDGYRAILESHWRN

The experiment concerns the target Pantothenate synthetase (Mycobacterium tuberculosis (strain ATCC 25618 / H37Rv)) (UniProt P9WIL5). Description: Recombinant Mtb pantothenate synthetase (PanC) inhibitors, coupled enzyme, confirmatory (AID 375).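 Note: 0% = full reaction with vehicle and 100% = no enzyme background.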 Conditions: coupled enzyme assay; at 10 µM, stronger effect = higher value.
As a reminder, the inhibition is the percentage by which the read-out fell short of the control. On to `COc1ccc(Cl)c(NC(=O)NCCN2CCN(c3ccccc3)CC2)c1`, for which the inhibition is 0% (inactive). With `COc1cccc(OCCn2ccnc2)c1`, the inhibition is 4% (inactive). Consider `CCN1C(=O)c2ccccc2S(=O)c2ccc(C(=O)NC3CC3)cc21` (stereo not drawn), for which the inhibition is 6% (inactive). The result for `CC1CCN(S(=O)(=O)c2ccc3[nH]cc(C(=O)NCCN4CCOCC4)c(=O)c3c2)CC1` reads 0% (inactive).

As to `O=C(CCn1c(=O)sc2ccccc21)NC1=NCCS1`, the inhibition was 3% (inactive). Then `CCn1c(SCC(=O)Nc2ccccc2F)nc2c(c1=O)SC(C)C2` (stereo not drawn), with 0% (inactive); and `CC(=O)c1c(C)[nH]c(C(=O)NCc2cccs2)c1C`, with 0% (inactive). As to `COC(=O)Cn1c(CN2CCOCC2)nc2c1c(=O)n(C)c(=O)n2C`, the inhibition is 0% (inactive). On to `C=CCn1c(SCc2cc(=O)n3ccsc3n2)nnc1C1CCCCC1`, for which the inhibition is 0% (inactive).

Turning to `O=S(=O)(c1cc(Cl)ccc1Br)N1CCOCC1`, the inhibition was 0% (inactive). Then `CC(=O)c1cc2c(=O)c3cc(C)ccc3oc2nc1C`, with 0% (inactive). `COC(=O)c1cc2ccsc2n1Cc1nc(-c2ccc(OC)cc2)oc1C`: the inhibition is 9% (inactive). As for `COCCNC(=O)CN1C(=O)CSc2ncccc21`, the inhibition is 0% (inactive).

Turning to `CC(O)c1nc2ccccc2n1C1CCCCC1` (stereo not drawn), the inhibition was 0% (inactive). Turning to `CCOc1ccc2[nH]c(O)c(NC(C)=O)c2c1`, the inhibition is 0% (inactive). On to `CNC(=O)Nc1cccc(C(F)(F)F)c1`, for which the inhibition was 0% (inactive). Regarding `CS(=O)(=O)N(CC(=O)NCCSCc1cccc(Cl)c1)c1ccc2c(c1)OCO2`, the inhibition was 1% (inactive). In the case of `O=C(Nc1ccc2snnc2c1)N1CCN(c2ccccc2)CC1`, the inhibition was 0% (inactive).

(Values after PubChem BioAssay.)
